Only some compounds are listed: those with a hit (about 2.8% of all), similar ones and a draw of the others.
Fam108B inh: Fam108B inhibition, counter-screen for RBBP9 inhibitors; recombinant Fam108B, FP-Rh probe fluorescence polarization; hit rate 0.33% among 300,000; inhibition, % at 9.51 µM;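 active = inhibition above the screen mean inhibition plus 3 SD, computed separately per campaign, cut at about 18% in these data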;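 also: inhibitors lower polarization as less probe binds the enzyme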
PAFAH1B3 inh: PAFAH1B3 (human) inhibition; hit rate 0.28% among 340,000; inhibition, % at 3.39 µM; Q15102; recombinant PAFAH1B3, FP-rhodamine probe, fluorescence polarization; AID 492972;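 active = inhibition above the screen-wide average of all tested compounds plus 3 SD, cut at about 25% in these data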;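 also: 0% = enzyme with DMSO only and 100% = wells lacking PAFAH1B3 protein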
Target sequence (Q15102 whole entry, looked up): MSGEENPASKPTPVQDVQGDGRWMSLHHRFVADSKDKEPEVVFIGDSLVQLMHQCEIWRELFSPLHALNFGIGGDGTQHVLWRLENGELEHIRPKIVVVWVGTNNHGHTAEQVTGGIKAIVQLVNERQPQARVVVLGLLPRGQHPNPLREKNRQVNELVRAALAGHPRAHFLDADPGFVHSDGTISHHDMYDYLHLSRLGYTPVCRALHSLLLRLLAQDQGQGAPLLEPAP
PAFAH2 FP inh: PAFAH2 (human) inhibition | Q99487 | recombinant PAFAH2, FP-rhodamine activity probe, fluorescence polarization | inhibition, % at 3.39 µM | hit rate 0.99% among 340,000 | AID 492956;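 active = inhibition above the mean over all tested compounds plus 3 SD, cut at about 30% in these data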;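 also: inhibitors block probe labeling of enzyme so polarization drops; 0% = enzyme with DMSO and 100% = wells lacking PAFAH2 protein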
PAFAH1B2 inh: PAFAH1B2 (human) inhibition | P68402 | recombinant PAFAH1B2, FP-rhodamine activity probe, fluorescence polarization | inhibition, % at 3.39 µM | AID 492953 | hit rate 1.2% among 340,000;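 active = inhibition above the mean of all tested compounds plus 3 SD, cut at about 24% in these data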;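 also: 0% = enzyme with DMSO and 100% = wells lacking PAFAH1B2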
pPAFAH inh: pPAFAH (human) enzyme inhibition; Q13093; recombinant pPAFAH, FP-rhodamine probe fluorescence polarization; hit rate 1.5% among 330,000; inhibition, % at 3.39 µM;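 active = inhibition above the mean inhibition across the screen plus 3 SD, cut at about 25% in these data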;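 also: inhibitors block binding of the rhodamine activity-based probe so polarization drops; 0% = enzyme with DMSO and 100% = wells lacking pPAFAH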
PME-1 inh: PME-1 (human) inhibition. AID 2130. Q9Y570. recombinant PME-1, FP-Rh probe fluorescence polarization. hit rate 0.53% among 320,000. inhibition, % at 5.9 µM;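 active = inhibition above the campaign mean of all compounds plus 3 SD, cut at about 26% in these data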;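 also: competitive labeling of PME-1 active site by serine hydrolase directed probe; 0% = PME-1 with DMSO and 100% = wells lacking PME-1 enzyme; inhibitors block probe labeling so polarization falls and inhibition rises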
Target sequence (Q9Y570 whole entry, looked up): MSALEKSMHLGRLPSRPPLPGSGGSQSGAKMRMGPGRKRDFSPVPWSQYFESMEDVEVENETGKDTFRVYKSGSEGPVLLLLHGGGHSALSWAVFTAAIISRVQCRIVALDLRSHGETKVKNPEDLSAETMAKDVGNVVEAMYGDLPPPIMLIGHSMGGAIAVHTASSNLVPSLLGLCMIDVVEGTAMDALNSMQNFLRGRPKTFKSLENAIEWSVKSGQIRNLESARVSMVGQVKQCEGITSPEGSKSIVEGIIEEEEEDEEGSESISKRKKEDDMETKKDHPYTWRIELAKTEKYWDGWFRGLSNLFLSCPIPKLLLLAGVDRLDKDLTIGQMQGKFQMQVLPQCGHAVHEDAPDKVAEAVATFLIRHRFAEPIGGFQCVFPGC
pPAFAH FP conf: confirmation of human plasma PAF acetylhydrolase (pPAFAH) inhibitors | shares compounds with pPAFAH inh | recombinant pPAFAH, FP-Rh probe fluorescence polarization | inhibition, % at 3.39 µM | hit rate 72% among 2,300 | AID 463230;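 active = mean inhibition of the triplicate above the hit cutoff set for the earlier primary screen, cut at about 25% in these data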;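 also: 0% = enzyme with DMSO and 100% = wells lacking pPAFAH enzyme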
Active calls of the source: *; . = not tested or not shown.

SMILES	Fam108B inh	PAFAH1B3 inh	PAFAH2 FP inh	PAFAH1B2 inh	pPAFAH inh	PME-1 inh	pPAFAH FP conf
O=C(NC(=S)Nc1ccc(N2CCOCC2)cc1)c1ccc(Cl)cc1	-1	6	6	1	1	8	.
O=C(O)CC(CCc1ccccc1)OC1OC(CO)C(O)C(O)C1O (centres undefined)	-7	25	39*	18	74*	-9	34*
Cc1ccc(C(=O)Nc2nnc(CC(=O)N/N=C/c3ccc(O)c(O)c3)s2)cc1	18	19	28	14	51*	29*	87*
COc1cccc(C(=O)Nc2ccccc2N2CCN(C(=O)c3ccccc3)CC2)c1	.	2	-2	7	3	.	.
O=C1C(Cl)=C(NCCCO)C(=O)c2ccccc21	0	12	1	7	0	6	.
Cc1cccc(NS(=O)(=O)c2ccc3[nH]c(=O)oc3c2)c1C	.	12	3	-3	68*	.	70*
O=C(Nc1ccc(Cl)cc1)Nc1ccc(N2CCOCC2)cc1	0	8	-4	2	11	11	.
Cc1cc(S(=O)(=O)N2CCOCC2)ccc1OCC(=O)Nc1ccccc1F	-3	1	-13	3	-1	2	.
COc1cccc(OCc2cc(/C=N/Nc3ccc(C(=O)O)cc3)ccc2OC)c1	14	-1	15	0	39*	10	65*
Cc1c(CN2CCc3c([nH]c4ccccc34)C2CC(C)C)cnn1C (centres undefined)	-1	1	-6	5	0	-3	.
CCc1ccc(C(=O)NNC(=O)c2c(CC)noc2C)cc1	3	3	1	2	-2	-2	.
O=C(Cc1cccc2ccccc12)NCC(=O)Nc1ccccc1F	-1	1	-1	-1	6	2	.
COc1ccc(CNc2ncnc3c2[nH]c2ccccc23)cc1	3	.	.	.	13	23	.
CCc1cc(C(=O)Cc2ccc(F)cc2)c(O)cc1O	1	-3	-6	10	-9	1	.
CC(=O)N1c2ccc(S(=O)(=O)N3CCC(C(=O)Nc4cccc(Cl)c4)CC3)cc2CC1C (centres undefined)	0	6	-2	2	39*	-3	8
N#Cc1ccsc1NC(=O)C1CCCN1S(=O)(=O)c1cccs1 (centres undefined)	-3	1	1	4	3	2	.
COc1cc(OC)c2c(O)c3c(c(-c4c5c(c(O)c6c(OC)cc(OC)cc46)CO[C@@H](C)[C@H]5O)c2c1)[C@H](O)[C@H](C)OC3	-11	8	24	22	78*	-5	68*
CCN(CC(=O)Nc1c(F)cccc1F)C(=O)c1ccc(S(=O)(=O)N2CCC(C)CC2)cc1	.	-2	-3	0	0	8	.
O=C(/C=C/c1cccs1)c1cc(Br)ccc1OC(=O)N1CCOCC1	-4	0	84*	3	64*	-4	61*
CCN(c1ccc(OC)cc1)S(=O)(=O)c1nnc(NC(=O)c2ccccc2Cl)s1	-2	-4	-10	14	6	-7	.
Nc1cc2nc3ccccc3oc-2cc1=O	9	10	4	4	36*	22	8
O=C(CC1Nc2cccc3cccc(c23)NC1=O)Nc1ccc(F)cc1 (centres undefined)	1	7	6	6	60*	18	7
COc1ccccc1Nc1nc(-c2sc(NC(=O)c3ccccc3)nc2C)cs1	1	-3	-9	0	5	1	.
Cc1cc(NCCCO)n2nc(-c3cccs3)cc2n1	1	1	-4	5	1	-1	.
O=S(=O)(NCCCSc1ccccc1)c1ccccc1F	1	0	4	21	3	5	.
SMILES	Fam108B inh	PAFAH1B3 inh	PAFAH2 FP inh	PAFAH1B2 inh	pPAFAH inh	PME-1 inh	pPAFAH FP conf
CC1=C(C(=O)Nc2ccc(CC(=O)NCc3ccc(OC(C)C)cc3)cc2)SCCO1	1	6	13	5	38*	-7	19
O=C(NNC(=S)Nc1ccc(Cl)c(Cl)c1)c1ccccn1	1	15	9	20	37*	10	51*
CCn1c(NC(=O)c2cccc(Cn3cc(Cl)cn3)c2)nc2ccccc21	-2	4	0	3	65*	1	65*
COc1cc(OC)c(C(=O)NC23CC4CC(CC(C4)C2)C3)cc1OC	-4	8	1	8	6	-8	.
COc1ccc(NC(=O)CSc2nc3nc(C)cc(C)c3c(=O)[nH]2)cc1	3	1	-1	4	69*	-8	2
O=C(CSc1nnc(SCc2ccccc2)s1)N/N=C/C=C/c1ccco1	8	5	23	-4	44*	4	40*
COc1cccc(=O)c2c(C)n(CC(=O)c3ccccc3)c(C)c12	-1	7	8	2	38*	4	16
O=C(NNC(=O)C12CC3CC(CC(C3)C1)C2)c1csc(N2CCOCC2)n1	-2	9	23	18	-3	-1	.
CCN(C(=O)C(C)N1C(=O)/C(=C/c2ccco2)SC1=S)C1CCS(=O)(=O)C1 (centres undefined)	1	8	0	0	44*	-17	7
O=C(CCCN1C(=O)/C(=C/c2ccco2)SC1=S)Nc1ccccc1C(=O)O	0	5	18	15	65*	-13	4
CC(C)(C)c1ccc(Oc2cccc(C3CC(=O)C(C4NCCc5ccccc54)C(=O)C3n3cncn3)c2)cc1 (centres undefined)	4	9	8	1	41*	-4	9
O=C(NNC(=O)c1cc2cc(Br)ccc2oc1=O)c1ccc(O)cc1O	1	16	10	1	47*	34*	47*
CCN(c1ccc(NC(=O)c2ccc(N3CCCC3=O)cc2)cc1)C(C)C	5	7	6	9	2	7	.
CCN(C(=O)COC(=O)/C=C/c1c(C)nn(-c2ccccc2)c1C)c1c(N)n(Cc2ccccc2)c(=O)[nH]c1=O	.	7	3	0	.	.	.
COC(=O)C(Cc1ccccc1)NC(=O)c1cccc(S(=O)(=O)N(C)C)c1 (centres undefined)	3	6	3	8	-2	-2	.
OCCN1CCN(CC/C=C2/c3ccccc3Sc3ccc(C(F)(F)F)cc32)CC1	-2	4	-6	-7	13	5	.
CNc1ccccc1NC(=O)C1CCCN1C(=O)OCc1ccccc1 (centres undefined)	-5	0	0	4	-2	-3	.
O=C1NC(=O)C(c2ccccc2[N+](=O)[O-])=C1Nc1ccc(O)c(Cl)c1	16	8	12	0	44*	6	6
O=C(NCCc1ccccc1)c1ccc2nc(-c3ccco3)c(-c3ccco3)nc2c1	11	21	8	5	60*	30*	37*
COc1ccc(COC(=O)c2cc([N+](=O)[O-])ccc2N2CCOCC2)cc1F	3	2	-2	-1	43*	5	8

Source: PubChem (The Scripps Research Institute Molecular Screening Center)
